Our source for the AC50 values is PMC6792352, “Limited Chemical Structural Diversity Found to Modulate Thyroid Hormone Receptor in the Tox21 Chemical Library” (Environmental Health Perspectives, 2019).

Where a name gives a salt, the structure may show the parent alone.

This test deals with thyroid hormone receptor (endogenous TRα and TRβ). Also noted: species or system GH3-TRE-Luc (rat pituitary); GH3-TRE-Luc luciferase reporter, antagonist mode against 1 nM T3, loss of signal, qHTS. The settings on record: read-out: Average AC50 (uM) GH3-TRE-Antag, antagonist mode, 1 nM T3, no GH3 cytotoxicity hit.
Regarding `CCCCNC1CC(C)(C)NC(C)(C)C1` [N-Butyl-2,2,6,6-tetramethylpiperidin-4-amine], the AC50 – broadly, the concentration at which the activity in the assay is half-maximal – was 60.2 µM. On to `CC(C)OC(=O)OCOP(=O)(CO[C@H](C)Cn1cnc2c(N)ncnc21)OCOC(=O)OC(C)C` [Tenofovir disoproxil fumarate], for which the AC50 stood at 24.9 µM. As to `CN1CCC(OC(c2ccccc2)c2ccccc2)CC1` [Diphenylpyraline hydrochloride], the concentration at half-maximal activity (AC50) is 9 µM. As to `CC1=NC(C)OC1C` (stereo not drawn) [2,4,5-Trimethyl-3-oxazoline], the AC50 is greater than 90 µM. As for `Cc1ccc(C(C)c2ccc(C)c(C)c2)cc1C` [1,1-Bis(3,4-dimethylphenyl)ethane], the figure is 70.8 µM.

As for `C=C/C(C)=C/C/C=C(\C)CCC=C(C)C` [alpha-Farnesene], the AC50 stood at 44.9 µM. As for `Fc1ccc([C@@]2(Cn3cncn3)O[C@@H]2c2ccccc2Cl)cc1` (racemic) [Epoxiconazole], the AC50 was determined as 41.2 µM. For the molecule `c1ccc2sc(SN(C3CCCCC3)C3CCCCC3)nc2c1` [N,N-Dicyclohexyl-2-benzothiazolesulfenamide], the AC50 was found to be 33.2 µM. For `O=C(COc1ccc(Cl)cc1)OCCNC12CC3CC(CC(C3)C1)C2` [Adafenoxate], the AC50 came out at 26 µM.

On to `COC(=O)c1cc(Oc2ccc(Cl)cc2Cl)ccc1[N+](=O)[O-]` [Bifenox], for which the AC50 turned out to be 74 µM. Turning to `O=C(O)c1ccccc1Nc1cccc(C(F)(F)F)c1` [Flufenamic acid], the AC50 was 29.6 µM. Consider `C1COC(NC(C2CC2)C2CC2)=N1` [Rilmenidine], for which the AC50 was found to be 29.6 µM.
